D3 antag = qHTS of D3 Dopamine Receptor Antagonist: qHTS; D(3) dopamine receptor (Homo sapiens), P35462; D3R cells, DiscoveRx beta-arrestin luminescence, antagonist mode; stronger effect = lower value; max response, negative = inhibition, %; hit rate 2.5% among 360,000; AID 652054, 2013; in the data active means max response below about -50%; inconclusive means no clear call, values can overlap the other calls; further: on the % scale 0 is the no-effect control and ±100 the full control effect
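Cells plated overnight at 1500 cells/well, then exposed to library compounds with dopamine controls for 90 minutes at 37 degrees C. DiscoveRx reagent added for 30–60 minutes at room temperature; luminescence read, quantitative HTS format.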
D1 ag = Allosteric Agonists of the Human D1 Dopamine Receptor: qHTS; D(1A) dopamine receptor (Homo sapiens), P21728; HEK293 T-REx D1 cells, calcium flux, agonist mode; activation, % at 2 µM; hit rate 1% among 360,000; AID 504660, 2011; in the data active means activation above about 30%; further: 0% is about no effect
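Agonism was scored from calcium flux recorded over 180 s (1 read/s) after pintool compound addition, following a 10-cycle baseline. Cells were inducible force-coupled HEK293 TREx D1, plated overnight at 30 C and loaded with no-wash calcium dye.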
D3 ag = qHTS of D3 Dopamine Receptor Agonist: qHTS; D(3) dopamine receptor (Homo sapiens), P35462; D3R DiscoveRx beta-arrestin cells, luminescence, 90 min; max activation, %; hit rate 0.58% among 410,000; in the data active means max activation above about 30%; further: 0% is about no effect
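Agonist-mode cell screen: cells plated at 1500/well and incubated overnight at 37 °C, then exposed to library compounds for 90 min at 37 °C. Detection reagent was added for 30–60 min at room temperature, and luminescence was read.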
D1 potentiator = Potentiators of Human D1 Dopamine Receptor: qHTS | AID 504651, 2011 | HEK293 TREx D1 cells, calcium flux, dopamine EC20 potentiation | hit rate 0.036% among 360,000 | D(1A) dopamine receptor (Homo sapiens), P21728 | potentiation, % at 10 µM; in the data active means potentiation above about 30%; further: 0% is about no effect
D1 antagonist = Antagonist of Human D 1 Dopamine Receptor: qHTS. HEK293 TREx D1 cells, calcium flux, dopamine EC80; stronger effect = lower value. activity change, negative = inhibition, % at 10 µM. AID 504652, 2011. hit rate 3.2% among 360,000. D(1A) dopamine receptor (Homo sapiens), P21728; in the data active means activity change below about -30%; further: on the % scale 0 is the no-effect control and ±100 the full control effect
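After overnight tetracycline induction at 30 C, force-coupled D1 HEK293 cells took up a no-wash calcium dye at room temperature. Compounds were added and monitored 180 s, and the response to EC80 dopamine was then recorded.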
ERG-DNA inh = qHTS for Small Molecule Inhibitors of the ERG Ets/DNA interaction. fluorescence polarization, His-ERG Ets domain / labelled DNA. Potency, µM (highest dose often 76.9 µM), without a hit: at the highest dose FP activity, negative = inhibition, actives largely listed as inhibitors. hit rate 0.028% among 370,000; active means well fitted inhibition curve with a large enough effect in the polarisation, with a control signal flat; inconclusive means small, poorly fitted or top-dose-only effect, or effect the other way, or a change in a side signal; inactive means no such curve, though single readings can be large or run the other way; the % refers to the polarisation;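 further: polarization taken with two DNA probes labelled with fluorescein and Texas red; potency means the concentration at half of the fitted maximal effect; % of control where 0% means no effect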
Target sequence (P11308 whole entry, looked up, the tested form may be a part): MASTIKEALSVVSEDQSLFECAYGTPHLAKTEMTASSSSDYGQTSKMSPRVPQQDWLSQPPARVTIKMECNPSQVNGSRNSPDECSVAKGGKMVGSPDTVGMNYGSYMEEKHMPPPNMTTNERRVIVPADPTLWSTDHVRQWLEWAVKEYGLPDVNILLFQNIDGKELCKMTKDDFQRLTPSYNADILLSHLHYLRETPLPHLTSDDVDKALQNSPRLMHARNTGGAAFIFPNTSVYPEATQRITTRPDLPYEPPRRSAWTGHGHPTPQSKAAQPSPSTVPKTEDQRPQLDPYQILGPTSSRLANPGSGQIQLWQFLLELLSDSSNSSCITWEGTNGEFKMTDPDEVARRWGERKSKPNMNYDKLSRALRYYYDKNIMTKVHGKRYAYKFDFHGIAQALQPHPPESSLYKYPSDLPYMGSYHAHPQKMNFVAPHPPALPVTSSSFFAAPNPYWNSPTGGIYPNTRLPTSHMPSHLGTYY
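His-tagged ERG Ets domain (1 uM in the protein solution; 300mM KCl, 50mM Tris-HCl, 1mM EDTA, 1mM DTT, pH 7.5) received compound, then a probe mix of 5 nM fluorescein-DNA and 100nM Texas-615-DNA. Fluorescence polarization was read for both dyes.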
An asterisk follows results filed as active; ? = inconclusive; . = not tested or not shown; + = active, no number. Compounds with a hit are over-represented: about 6.1% of the library has one in this group of screens.

SMILES | D3 antag | D1 ag | D3 ag | D1 potentiator | D1 antagonist | ERG-DNA inh
COCCn1c(-c2ccc(Br)cc2)csc1=Nc1cccnc1 | 7 | 4 | 2 | -7 | -34* | 5%
CCOc1cc(NS(=O)(=O)c2ccccc2)c(OCC)cc1NC(=O)c1ccco1 | -51* | 5 | 0 | -3 | 5 | -1%
Cc1ccc2nc(SCC(=O)NCC3CCCO3)c(C#N)cc2c1 (stereo unspecified) | -12 | 1 | -2 | -10 | -32* | 2%
O=C(O)c1ccccc1N/N=C/C1=C(N2CCOCC2)C(=C\c2ccccc2)/CC1 | -6 | 24 | -1 | -5 | -30* | 12%
CSc1ccc(CN2CCC(C)(Oc3ccc4ccccc4c3)C2)cc1 (stereo unspecified) | ? | . | -14 | . | . | .
COC(=O)[C@@]12CCCCN1[C@H](c1ccc(-c3ccccc3)c(OC)c1)[C@H]1C(=O)N(C)C(=O)[C@H]12 | -5 | . | 3 | . | . | -2%
Cc1cc(C(=O)O)ccc1NCc1cccnc1 | 11 | 2 | 2 | -2 | 4 | -6%
CCOc1ccc(NC2=C(OC)C(=O)c3ccccc3C2=O)cc1 | -23 | 0 | 11 | -2 | -33* | -2%
Cc1cc2nc(-c3ccc[nH]c3=O)[nH]c2cc1C | -17 | 1 | -2 | -9 | -65* | 0%
Cc1cc(C)cc(N(CC(=O)NCc2ccc(F)cc2)C(=O)CCC(=O)Nc2ccccn2)c1 | -9 | 4 | -9 | -3 | 14 | 3%
OCC1(CCc2ccccc2)CCCN(C/C=C/c2ccccc2)C1 (stereo unspecified) | -68* | 6 | -23 | -7 | 8 | 0%
CCOc1ccc2nc(NC(=O)CS(=O)(=O)c3ccc(Cl)cc3)sc2c1 | . | -3 | 29 | -1 | . | 7%
COc1cccc(CN(Cc2ccco2)C(c2ccc(F)cc2)c2nnnn2C(C)(C)C)c1 (stereo unspecified) | ? | 23 | 7 | -13 | -34* | 0%
CCCCOc1ccc(/C=N/NC(=O)c2nnn(-c3nonc3N)c2CN2CCCCCC2)cc1 | 23 | . | 2 | . | . | -5%
CC(C)(C)NNC(=S)Nc1ccc(S(=O)(=O)N2CCOCC2)cc1 | 6 | 3 | 32* | 17 | 5 | -12%
CCCOc1ccc(/C=C2\SC(=S)N(CC3CCCO3)C2=O)cc1 (stereo unspecified) | -4 | 8 | 0 | -3 | 1 | -5%
O=C(O)C1=C(C2CCCCC2)C(=O)c2ccccc21 | 3 | . | -1 | . | . | 3%
CN(Cc1ccccc1)S(=O)(=O)c1ccc(Cl)c(C(=O)N2CCC(C(N)=O)CC2)c1 | 15 | . | 0 | . | . | -4%
CCOc1ncccc1C(=O)OCC(=O)NC(=O)c1ccccc1 | 5 | 1 | 0 | -3 | 18 | 3%
CCc1nc2ccc(C(=O)Nc3nnc(C)s3)cc2nc1CC | -3 | 3 | -21 | -8 | -42* | 7%
COC(=O)c1c(-c2ccc(Br)cc2)csc1NC(=O)Cc1ccc(OC)c(OC)c1 | 21 | 1 | 12 | 0 | -3 | -2%
Cc1cccc(NC(=O)Cn2c(=O)n(CCC(=O)N3CCc4ccccc4C3)c(=O)c3ccccc32)c1 | . | 3 | -1 | 1 | -18 | 0%
COc1ccc(C)cc1NS(=O)(=O)c1ccc2[nH]c(=O)c(=O)[nH]c2c1 | . | 0 | 3 | 1 | 10 | -5%
NC(=S)NN=Cc1c[nH]c2nccnc12 | + | . | -31 | . | . | .
CCOc1ccc(/C(O)=C2/C(=O)C(=O)N(c3ncccn3)C2c2ccc(C)cc2)cc1 (stereo unspecified) | -21 | 3 | 31* | 0 | 6 | 5%
CSc1cc2c(s1)c1cnn(Cc3ccccc3F)c(=O)c1n2C | . | 4 | . | 38* | 7 | .
